Source: PubChem BioAssay (National Center for Advancing Translational Sciences (NCATS))
Shown are actives, neighbours in structure and some others; about 17% of the full set was active somewhere.
HT1080NT lethal: kills 2HG-producing HT-1080-NT fibrosarcoma cells | HT-1080-NT fibrosarcoma viability, CellTiter-Glo ATP luminescence, 48 h | Potency, µM (top dose mostly 46.1 µM), for inactives: at the highest dose activity, negative = less viability, usual class: cytotoxic | 1.6% of 360,000 active | AID 686970;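 note: NT is the 2HG producing partner of a matched IDH1 knockdown line; 0% = DMSO-treated cells and -100% = media-only wells without cells; nearly all actives have a fitted effect of over 55% in size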
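A 48-hour cytotoxicity screen used HT-1080-NT cells plated 2 hours before compound delivery. ATP-based CellTiter-Glo luminescence measured viability, normalized to DMSO and no-cell controls.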
HT1080 IDH1KD tx: HT-1080 IDH1 knockdown cell toxicity (counter line); HT-1080 IDH1 knockdown viability, ATP luminescence, 48 h; 2% of 360,000 active; Potency, µM (titrated, usually from 46.1 µM), for inactives: top-dose activity, negative = toxicity, actives largely listed as cytotoxic;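 note: 0% = DMSO wells and -100% = cell-free medium wells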
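In this qHTS, HT-1080 cells depleted of IDH1 are exposed for 48 h at 37 °C to compound titrations. Toxicity is scored from CellTiter-Glo luminescence, with DMSO as full viability and medium alone as none.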
HepG2 tox: counter-screen for TGF-b inhibitors: cytotoxicity in HepG2 cells | HepG2 CAGA-GFP viability, ATP luminescence, 18 h | 0.76% of 410,000 active | Potency, µM (titrated, usually from 46.1 µM), without a hit: at the highest dose activity change, negative = cytotoxicity, most hits filed as cytotoxic
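CellTiter-Glo luminescence gave cytotoxicity after 18 hours at 37 degrees C. The cells were HepG2 CAGA-GFP in 1% FBS DMEM, stimulated with 500 pg/mL TGF-beta after compound addition. %Activity was normalised to no-cell wells (complete cell-killing) and DMSO (no toxicity), and curves were fitted and classified.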
TGFb SMAD3 inh: inhibitors of TGF-b signaling | AID 588855 | 1.2% of 410,000 active | HepG2 CAGA-GFP TGF-b/SMAD3 reporter, GFP fluorescence, 18 h; TGF-beta stimulated, 500 pg/mL final | Potency, µM (doses to about 46.1 µM), without a hit: at the top dose activity, negative = inhibition, usual class: inhibitors; note: % is set by controls: 0 for no effect and ±100 for the full control effect; nearly all actives have a fitted effect of over 65% in size
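HEPG2 CAGA-GFP reporter cells (1000/well, DMEM with 1% FBS) received compounds, then recombinant TGF-beta at 500 pg/mL final for 18 hours at 37 degrees C. Per-cell GFP summed per well was normalised to unstimulated and stimulated DMSO controls before curve fitting.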
DT40 TDP1 no CPT: qHTS for Inhibitors of human tyrosyl-DNA phosphodiesterase 1 (TDP1): qHTS in cells in absence of CPT | DT40 Tdp1-/- hTDP1 cells, no CPT, ATP luminescence, 48 h | Potency, µM (top dose mostly 46.2 µM), inactives show top-dose activity change, negative = growth inhibition, most hits filed as inhibitors | 15% of 420,000 active | AID 686978, 2013; note: % is set by controls: 0 for no effect and ±100 for the full control effect; nearly all actives have a fitted effect of over 55% in size
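Chicken DT40 Tdp1-/- cells complemented with human TDP1, screened without camptothecin (DMSO vehicle only), 400 cells/well. Compounds pin-transferred, cells incubated at 37 °C for at least 48 hr. Growth read as ATP-dependent luminescence (CellTiter-Glo, 30 min at RT).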
DT40 TDP1 CPT: DT40-hTDP1 cell growth loss with CPT; 12% of 420,000 active; Potency, µM (series often up to 46.2 µM), inactives show top-dose activity change, negative = growth inhibition, usual class: inhibitors; AID 686979; chicken DT40 Tdp1-/-;hTDP1 cells + 20 nM CPT, ATP luminescence, 48 h; note: % is set by controls: 0 for no effect and ±100 for the full control effect; nearly all actives have a fitted effect of over 55% in size
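Chicken DT40 Tdp1-/- cells complemented with human TDP1, 400 cells/well, exposed to compounds plus 20 nM camptothecin for at least 48 h at 37 C; viability read as ATP content by CellTiter-Glo luminescence.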
* = called active by the depositor; u = inconclusive; x = no result given; [ ] = another dose, or the depositor's remark. Calls come from the whole dose curve; as a rule, active = well fitted curve in the direction sought with a large enough effect; inconclusive = small, poorly fitted or top-dose-only effect, or another doubt; inactive = no such curve, though single readings can be large; an effect the other way counts as inactive or inconclusive. Potency is the fitted concentration of half-maximal effect.

SMILES	HT1080NT lethal	HT1080 IDH1KD tx	HepG2 tox	TGFb SMAD3 inh	DT40 TDP1 no CPT	DT40 TDP1 CPT
CC(c1ccccc1)N(CCC(c1ccccc1)C1CCOC(C)(C)C1)C(=O)c1ccco1 (stereo not drawn)	7%	-2%	-51%	u	18µM*	u
COc1ccc(CCC(=O)NCCNC(=O)CCc2ccc(OC)cc2)cc1	-11%	-4%	-5%	-12%	-2%	8%
O=C(NNC(=O)C1C2CCCCC21)c1coc(=O)c(Br)c1 (stereo not drawn)	-1%	0%	1%	0%	4.1µM*	4.1µM*
Cc1oc2c(C)c3oc(=O)c(CCC(=O)N4C[C@H]5C[C@@H](C4)c4cccc(=O)n4C5)c(C)c3cc2c1C	2%	-1%	-2%	5%	u	u
CC(C)N(C(=O)COC(=O)CCC(=O)c1cccs1)c1ccccc1	-2%	-2%	3%	1%	25%	4%
COC(=O)c1c(C)n(-c2ccc(C)cc2)c2ccc(O)cc12	13µM*	20µM*	-39%	u	18µM*	35µM*
O=C(Cc1ccc(NC(=O)C2CCN(C(=O)CCc3ccccc3)CC2)cc1)Nc1ccc(C(=O)N2CCOCC2)cc1	4%	4%	-24%	-12%	16µM*	u
CC(C)CCNC(=O)c1ccccc1SCC(=O)NC1CCCCCCC1	2%	-5%	7%	u	u	23µM*
OCC1OC2C(NC(=S)N2c2ccccc2)C(O)C1O (stereo not drawn)	9%	15%	8%	-22%	6%	4%
COc1ccc(N2CCN(C(=O)c3ccncc3)CC2)cc1	5%	-1%	6%	13%	-20%	-24%
CCCCCCCCCCCCSCCOCCO	x	x	x	x	2%	11%
CN(C)CCN1CCN(C(c2ccnc3ccccc23)c2nnnn2-c2ccc3c(c2)OCCO3)CC1 (stereo not drawn)	-26%	-2%	x	x	16µM*	-23%
CS(=O)(=O)c1nc(S(=O)(=O)c2ccc(Cl)cc2)c(NCCCN2CCOCC2)s1	16%	2%	1%	2%	21%	-3%
O=C(O)Cn1nnc(-c2ccc(OCc3cccc(C(F)(F)F)c3)cc2)n1	x	x	-4%	-41%	-2%	-3%
Brc1ccc(NC2=Nc3ccccc3CC2)cc1	1%	-9%	-22%	1%	16µM*	u
O=C(CNC(=O)/C=C/c1ccco1)N=Nc1c(O)[nH]c2ccccc12	-1%	3%	4%	-2%	-22%	7%
Cc1ccc(N=Cc2cccc(O)c2O)c(C)c1	x	x	-61%	u	u	20µM*
O=C(CN1CCN(c2ccccn2)CC1)Nc1ccc([N+](=O)[O-])cc1C(=O)Nc1ccccc1F	-8%	-7%	-29%	u	7.3µM*	23µM*
CCCCNC(=O)C(Cc1ccccc1)NS(=O)(=O)c1ccc2c(c1)c(=O)n(C)c(=O)n2C (stereo not drawn)	0%	-2%	-14%	-27%	-24%	22%
N#C/C(=C/c1ccc(N2CCOCC2)o1)c1ccc(Cl)cc1	6.3µM*	3.5µM*	-60%	58%	15µM*	u
COc1ccccc1-c1cc(-n2ccnc2)ncn1	x	x	x	x	-4%	-2%
Cn1c(=O)c2c(SCC(=O)N3CCCC3)nc(CC(C)(C)C)nc2n(C)c1=O	0%	5%	0%	7%	u	u
Cc1ccc(C)c(NC(=O)COC(=O)CNC(=O)C2CCCCC2)c1	9%	1%	0%	-27%	-1%	9%
CCN(CC)C(=O)C1=C(C)N(Cc2ccccc2)C(=O)C(CC(=O)NC2CCCCC2)C1 (stereo not drawn)	9%	8%	5%	-2%	-22%	-23%
Cn1c(C(=O)NC2CCCCC2)cc2c(=O)n(C)c3ccccc3c21	20%	-1%	-10%	-16%	16µM*	u
SMILES	HT1080NT lethal	HT1080 IDH1KD tx	HepG2 tox	TGFb SMAD3 inh	DT40 TDP1 no CPT	DT40 TDP1 CPT
O=C(NCCn1cc(SCc2ccccc2)c2ccccc21)c1c(F)cccc1F	-18%	u	-16%	u	23µM*	u
C[C@@H](c1ccccc1)N1C[C@@H](COCc2ccccc2)Oc2cc(N3CCC[C@@H]3CO)ccc2S1(=O)=O	0%	10%	x	x	u	u
O=[N+]([O-])c1ccc(Cl)cc1P(=O)(O)c1cc(Cl)ccc1[N+](=O)[O-]	5%	8%	13%	u	7%	4%
CCCn1c2ccccc2c2cnn(CC(=O)NCCCN3C(C)CCCC3C)c(=O)c21 (stereo not drawn)	-5%	-6%	-24%	-1%	u	u
COc1ccc(CCn2c(C)cc3c(c2=O)C(c2ccc4c(c2)OCO4)C(C#N)=C(N)O3)cc1OC (stereo not drawn)	u	u	-14%	12%	21µM*	13µM*
CCOc1ccc(N2C(=O)CC(Sc3nc(C)cc(C)c3C#N)C2=O)cc1 (stereo not drawn)	-6%	-8%	-2%	0%	u	u
CC1CCN(c2nc3ccccc3nc2SCC(=O)Nc2ccccc2C(C)C)CC1	x	x	-44%	-26%	u	18µM*
CC(=O)N1CCc2cc(CNS(=O)(=O)c3ccc(Cl)s3)ccc21	x	x	-15%	1%	15µM*	u
CCc1ccc(NC(=O)CSc2nc3ccccc3nc2Cc2ccc(C)cc2)cc1	x	x	7%	-2%	16µM*	u
O=CNc1cc(-c2ccc(C(=O)NC3CC3)cc2)cn2c(-c3ccccc3)cnc12	6.5µM*	5.8µM*	-16%	-16%	7.3µM*	10µM*
N#Cc1cccnc1N1CCC(C(N)=O)CC1	3%	3%	-3%	-11%	-7%	-1%
O=C(NCc1ccccc1C(F)(F)F)C1CCC(=O)N(C2CC2)C1 (stereo not drawn)	-7%	4%	-6%	-5%	-12%	-12%
Cc1ccc(S(=O)(=O)NCCC(=O)N2CCC(Cc3ccccc3)CC2)cc1	0%	-9%	0%	-18%	21µM*	15µM*
CCc1ccc(C(O)c2ncc(-c3cccc(C(F)(F)F)c3)[nH]2)cc1 (stereo not drawn)	23µM*	u	-113%	u	23µM*	u
O=C1CC(c2ccccc2)Cc2[nH]c(=O)c(-c3nc(-c4ccc(Cl)cc4)cs3)cc21 (stereo not drawn)	x	x	-1%	-2%	0.65µM*	0.58µM*
